Experimental findings from PubChem BioAssay AID1347419 (Sanford-Burnham Center for Chemical Genomics, 2020) are described below.

About 820 (0.83%) of roughly 99,000 compounds were called active. The sample as a whole holds a higher share of actives than the screen did. A number with no mark means an inactive call.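 Rule for the calls: active = Z-score of -3 or lower, scaled per plate to the spread of control and sample wells; inactive = z-score above -3.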

The target of the assay is Protein-tyrosine kinase 2-beta (Homo sapiens) (UniProt Q14289). Nature of the assay: Pyk2 FERM oligomerization blockers – Q293 cells, FERM NanoBiT luminescence, HTS, primary screen (AID 1347419).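 Note: the deposit names both 25 µM and 10 µM; negative z-score means lost luminescence so less FERM oligomerization.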 Conditions: active compounds read low. Further details: dose or concentration left out as unconfirmed.
Protein-tyrosine kinase 2-beta (Homo sapiens), sequence (Q14289 whole entry, looked up): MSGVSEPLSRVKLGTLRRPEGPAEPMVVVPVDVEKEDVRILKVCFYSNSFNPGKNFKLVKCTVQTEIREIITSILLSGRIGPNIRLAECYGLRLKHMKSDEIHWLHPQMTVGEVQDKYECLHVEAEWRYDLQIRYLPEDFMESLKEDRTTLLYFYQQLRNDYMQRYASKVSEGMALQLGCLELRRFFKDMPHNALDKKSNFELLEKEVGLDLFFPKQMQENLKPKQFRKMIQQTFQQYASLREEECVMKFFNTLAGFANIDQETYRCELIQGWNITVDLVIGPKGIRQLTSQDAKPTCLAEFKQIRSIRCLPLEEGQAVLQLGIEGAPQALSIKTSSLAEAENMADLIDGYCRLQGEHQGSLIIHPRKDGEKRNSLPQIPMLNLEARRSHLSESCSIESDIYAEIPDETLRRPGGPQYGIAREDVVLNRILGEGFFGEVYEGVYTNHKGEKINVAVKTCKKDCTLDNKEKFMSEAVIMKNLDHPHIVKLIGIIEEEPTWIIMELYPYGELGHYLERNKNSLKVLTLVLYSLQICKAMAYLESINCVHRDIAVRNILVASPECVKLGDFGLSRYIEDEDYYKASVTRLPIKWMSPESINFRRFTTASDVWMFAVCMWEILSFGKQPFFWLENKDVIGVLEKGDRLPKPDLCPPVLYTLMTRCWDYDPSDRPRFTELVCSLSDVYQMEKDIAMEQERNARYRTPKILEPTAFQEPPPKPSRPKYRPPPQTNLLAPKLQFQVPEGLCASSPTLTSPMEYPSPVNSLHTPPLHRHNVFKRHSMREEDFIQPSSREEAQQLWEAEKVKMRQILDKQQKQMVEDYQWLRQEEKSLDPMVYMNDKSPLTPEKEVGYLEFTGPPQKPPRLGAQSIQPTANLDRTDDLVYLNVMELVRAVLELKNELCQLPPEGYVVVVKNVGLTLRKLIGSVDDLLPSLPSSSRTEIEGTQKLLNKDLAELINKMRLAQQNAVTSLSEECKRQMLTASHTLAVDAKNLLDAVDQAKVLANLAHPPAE
On to `CCOC(=O)c1c(NC(=O)C2CCN(S(=O)(=O)c3ccc(Cl)cc3)CC2)sc2c1CCCC2`, for which the z-score is 0.49.

`COc1ccc(-c2cc(C3CCN(c4ncccc4[N+](=O)[O-])CC3)[nH]n2)cc1`: the z-score is -3.98 (active).

With `CCN1CCCC1CNc1ncnc2c1[nH]c1ccc(F)cc12` (configuration not stated), the z-score was 1.26.

Take `COC(=O)c1ccc(C(=O)OC)c(NC(=S)N2CCN(c3cc(Cl)ccc3C)CC2)c1`: the z-score was 0.27.

With `O=C1c2ccccc2C2=Nc3ccccc3SC(c3ccccc3F)C12` (configuration not stated), the z-score was -4.39 (active).

Turning to `CCCN1C(=O)C(Cc2nc3ccccc3c(=O)n2-c2ccccc2)c2cc(C)ccc21` (configuration not stated), the z-score is 0.19.

`COc1cc(C(=O)NC(=S)NCc2ccco2)cc(OC)c1OC`: the z-score is 0.39.

For the compound `O=C(CNCc1ccc(F)cc1)Nc1ccccc1-c1ccccc1`, the z-score was -0.24.

For the compound `Cc1ccc(C(=O)C(=S)N2CCOCC2)cc1`, the z-score is -0.25.

For the compound `COc1cccc2c1CCC(NC(C)=O)C2=O` (configuration not stated), the z-score was 0.78.

For `Cc1cc(C)cc(C(=O)NC(=S)Nc2ccc3[nH]c(=O)[nH]c3c2)c1`, the z-score is 0.78.

As for `Cc1ccc(NC(=O)Cn2cccc2C2=NC(c3ccccc3)CO2)c(C)c1` (configuration not stated), the z-score is -0.85.

In the case of `N#C/C(=C\c1ccc(N2CCOCC2)o1)C(=O)N1CCOCC1`, the z-score was 0.12.

Turning to `Cc1ccc(S(=O)(=O)NNC(=O)Nc2cccc3ccccc23)cc1`, the z-score was -1.37.

Consider `CC(C)CN(C(=O)CN1CCN(S(=O)(=O)c2ccccc2)CC1)c1c(N)n(CC(C)C)c(=O)[nH]c1=O`, for which the z-score is 0.05.

For the compound `COC(=O)[C@H]1Cc2cnoc2C[C@]1(C)C(=O)O`, the z-score was 1.39.

Regarding `COc1cc(C(=O)Nc2nccs2)cc(OC)c1OC`, the z-score is -2.06.

On to `Cc1c(/C=N/N2C(=O)C3C4C=CC(C4)C3C2=O)c2ccccc2n1C` (configuration not stated), for which the z-score was 0.37.

In the case of `COC(=O)c1cn(-c2ccccc2)nc1-c1cccnc1`, the z-score was -0.5.

Consider `FC(F)(F)c1cc(-c2ccco2)nc(NCc2ccc(Cl)cc2)n1`, for which the z-score was 0.02.

`CC(=O)Cc1nsc(NC(=O)c2ccc(COc3ccc(C)cc3)o2)n1`: the z-score is -0.45.

`Cc1ccc(OCC(=O)OC(C)CN(C)Cc2ccccc2)cc1` (configuration not stated): the z-score is 2.87.

In the case of `O=S(=O)(NCCc1ccncc1)c1ccccc1`, the z-score is 0.43.

Regarding `COC(=O)c1cc(NC(=O)Cc2ccccc2[N+](=O)[O-])ccc1Cl`, the z-score was -0.53.

On to `CCCc1[nH]nc2c1C(c1c(C)nn(-c3ccccc3)c1Cl)C(C#N)=C(N)O2` (configuration not stated), for which the z-score is 0.22.

`COc1ccc(-c2nn(-c3ccccc3)cc2C(=O)Nc2nc(CC(C)=O)ns2)cc1`: the z-score was -3.37 (active).

On to `O=C(Cn1cc(C(=O)c2cccs2)c2ccccc21)NCc1cccs1`, for which the z-score is -3.3 (active).

`CCOc1cc(-c2cc(-c3ccc(OC)cc3)nc(N)c2C#N)ccc1O`: the z-score was -3.73 (active).

As for `COC(=O)C1=NNC2(c3ccc(C)cc3)C(=O)N(c3cccc(C)c3C)C(=O)C12` (configuration not stated), the z-score was -0.49.

`Cc1ccc(CNC(=O)COc2ccc3c(c2)CCC3)cc1`: the z-score is 1.09.

`Cc1cccc(Nc2ccccc2C(=O)NCc2ccco2)c1C`: the z-score is -0.62.

On to `Cc1[nH]c(=O)c(C(=O)/C=C/c2ccccc2)c2c1CCCC2`, for which the z-score was -3.31 (active).

With `CCCC(=O)N1c2ccccc2NC2=C(C(=O)CCC2)C1c1ccc(F)cc1` (configuration not stated), the z-score is -0.82.

As to `Cc1nn(CC(=O)Nc2ccc(N(C)C)cc2)c(C)c1[N+](=O)[O-]`, the z-score was -0.87.

For the compound `O=C(Nc1ccc2c(c1)OCCO2)c1ccc(Cl)c(S(=O)(=O)N2CCCCC2)c1`, the z-score was -3.16 (active).

`CS(=O)(=O)N(Cc1ccc(Cl)cc1)c1ccc(C(=O)NCCSCc2ccco2)cc1`: the z-score was 0.47.

`CC(=O)Nn1cc2c(=O)n(C)c(=O)n(C)c2c1`: the z-score is 1.08.

Consider `O=C(NC(=S)NC1CCSC1=O)c1ccccc1F` (configuration not stated), for which the z-score is 2.45.

In the case of `Cc1ccc(-c2nnc(-c3ccc(NC(=O)c4cccs4)cc3)o2)cc1`, the z-score was -0.15.

For `Cc1nc(SCC(=O)c2ccccc2)c([N+](=O)[O-])[nH]1`, the z-score is -0.67.

Turning to `CC(=O)CCC(=O)c1ccc2ccccc2c1`, the z-score is 1.48.

Regarding `CN(C)CCCNC(=S)NCc1ccc(Cl)cc1`, the z-score was 0.46.

Regarding `COc1ccc(S(=O)(=O)N2CCCCC2)cc1Br`, the z-score was -0.87.

`Cc1nonc1C(=O)N/N=C/c1ccc(O)cc1`: the z-score is 0.67.

Regarding `CSCCC(NC(=O)COc1ccccc1)C(=O)Nc1ccc(C)cc1` (configuration not stated), the z-score is 0.49.

Turning to `COc1ccc2[nH]c3ccc(OC)cc3c2c1`, the z-score was -0.72.

`CCOC(=O)c1cc2cc(-c3c(C(=O)OCC)oc4cc(O)cc(O)c4c3=O)ccc2o1`: the z-score is -3.6 (active).

On to `C=CCn1c(CSc2nc3ccccc3s2)nnc1SCC(=O)NCc1ccco1`, for which the z-score is 0.84.

Consider `O=C(CCN1C(=O)c2ccccc2C1=O)Nc1ccncc1`, for which the z-score was 0.81.

In the case of `CC(=O)Cc1nsc(NC(=O)c2csc3c2CCCC3)n1`, the z-score was -1.89.

With `CC(NC(=O)COC(=O)C1CCN(S(=O)(=O)c2ccccc2C(F)(F)F)CC1)c1ccccc1` (configuration not stated), the z-score was -0.04.

As for `CC1(C)Cc2cccc(OCC(=O)N3CCN(c4ccc([N+](=O)[O-])cc4)CC3)c2O1`, the z-score is -1.19.

As to `CCOC(=O)c1cc(-c2nnc(-c3cc(OC)c(OC)c(OC)c3)o2)c(C)nc1C`, the z-score is 0.08.

Regarding `Cc1ccc(C(=O)Cc2nnc(C)s2)cc1`, the z-score is 0.12.

Regarding `CCN(CC)CC(=O)c1c[nH]c2ccc(OC)cc12`, the z-score was -0.09.

Consider `CCCCC(NS(=O)(=O)c1ccc(C)cc1)C(=O)Oc1ccc2c3c(c(=O)oc2c1)CCC3` (configuration not stated), for which the z-score was -1.42.

With `CCCCCCc1cc2cc(-c3nnc(-c4ccccc4)o3)c(=O)oc2cc1O`, the z-score was -3.06 (active).

As to `COc1ccc(CCn2nnnc2C(c2ccccc2)N2CCN(C)CC2)cc1OC` (configuration not stated), the z-score is 0.7.

For the compound `Cc1cc(SCC(=O)c2ccccc2)nc(SCC(=O)c2ccccc2)n1`, the z-score was -3.01 (active).

`S=C1Nc2cc(Cl)ccc2Sc2ccccc21`: the z-score is -0.5.

On to `N#Cc1c(/N=C/N2CCCC2)oc(-c2ccccc2)c1-c1ccccc1`, for which the z-score was -2.56.

In the case of `Cc1nc(-c2ccccc2)sc1C(=O)/C=C/c1ccccc1`, the z-score was -0.6.

`Cc1ccc(C(C)NC(=O)Cn2nc(C)c([N+](=O)[O-])c2C)cc1` (configuration not stated): the z-score is 0.63.

For `COC(=O)c1sccc1NC(=O)c1cc(OC)c(OC)c(OC)c1`, the z-score is -0.79.

Take `CC(=O)Nc1ccc(SCC(=O)Nc2ccccc2Oc2ccccc2)cc1`: the z-score is -1.74.

As to `COc1ccccc1Oc1ccc(N/C=C2/CCCC2=O)cc1`, the z-score was 0.42.

In the case of `Cc1ccc(N(Cc2ccc(C(=O)Nc3ccccc3C(=O)NCc3ccco3)cc2)S(C)(=O)=O)cc1C`, the z-score was -3.96 (active).

Regarding `CS(=O)(=O)N(Cc1ccccc1)c1ccc(C(=O)NN=C2CCCCCC2)cc1`, the z-score is -0.45.

As to `O=C(NC(=S)Nc1ccc(NC(=O)c2cccs2)cc1)c1ccc([N+](=O)[O-])cc1`, the z-score was 0.61.

In the case of `CCn1c(SCC(=O)Nc2ccc(C)cc2)nc2nc3c(cc2c1=O)CCCC3`, the z-score was -2.19.

With `Nc1nc(SCc2ccc([N+](=O)[O-])cc2)c2ncn(C3OC(CO)C(O)C3O)c2n1` (configuration not stated), the z-score is 1.34.

As for `Cc1ccc(-c2csc(NC(=O)c3cccs3)n2)cc1`, the z-score is -3.32 (active).

With `COc1ccc(OC)c(-n2cc3c(=O)n(C)c(=O)n(C)c3c2)c1`, the z-score was -0.75.

With `CCOc1ccc(NC(=S)NC(=O)/C=C/c2ccc(OC)cc2)c([N+](=O)[O-])c1`, the z-score was 0.72.

As to `O=C(Nc1ccccc1)c1cc2ccccc2[nH]1`, the z-score is 0.86.

As for `CC(C)(C)NC(=O)c1cccc(NC(=O)Cc2ccc(Br)cc2)c1`, the z-score was -0.17.

For the compound `Cc1ccccc1OCC(=O)Nc1ccc(N2CCN(C(=O)C(C)C)CC2)c(Cl)c1`, the z-score was -3.97 (active).

Regarding `CCCn1c(C)cc(C(=O)COC(=O)c2c(C)nn(-c3ccccc3)c2C)c1C`, the z-score is 1.05.

Regarding `O=C(N/N=C/c1cccc([N+](=O)[O-])c1)C1CC(=O)N(c2ccc(Br)cc2)C1` (configuration not stated), the z-score was 0.31.

With `COc1ccc(N2C(=O)CNC2=S)cc1`, the z-score is 0.4.

In the case of `O=c1oc2cc(O)ccc2cc1-c1ccc(F)cc1`, the z-score was -0.5.

For `COCCCNC(=O)CNC(=S)N(Cc1cc(OC)c(OC)c(OC)c1)C1CCCC1`, the z-score was 0.81.

Turning to `COC(=O)c1ccccc1NC(=O)c1ccccc1NS(C)(=O)=O`, the z-score was 0.05.

As for `Cc1ccc(C(=O)COC(=O)c2cccc(N3C(=O)c4c(C)nc5ccccc5c4C3=O)c2)cc1C`, the z-score was 0.74.

As for `CCOC(=O)CNC(=O)CSc1nnnn1-c1cc(C)ccc1C`, the z-score was -0.31.

Regarding `CCCCNC(=O)CCn1c(=O)c2ccccc2n(Cc2cc(C)ccc2C)c1=O`, the z-score was 1.04.

In the case of `CCOC(=O)CC(=O)CSc1nc(-c2ccccc2)cc(-c2ccc(Cl)cc2)c1C#N`, the z-score is -0.86.

For `CCc1ccc(C2N3CC4([N+](=O)[O-])CN2CC([N+](=O)[O-])(C3)C4(C)C)cc1` (configuration not stated), the z-score is 0.28.

On to `Brc1ccc(-c2nnc(-c3ccccc3)o2)o1`, for which the z-score is -0.77.

On to `COc1ccc(-c2cc(C(F)(F)F)nc(NCc3cccnc3)n2)cc1`, for which the z-score was -3.51 (active).

`Cc1cccc(NC(=O)COc2ccccc2C)n1`: the z-score is 0.47.

Consider `COC(=O)N/N=C/c1cn(CCCOc2ccc(C)cc2)c2ccccc12`, for which the z-score is -1.26.
